# Values joined by “and” are separate entries in the source; they are usually repeats but may differ in a detail not shown here. Equal values may be shown once. The panel holds about 83,000 compounds, 20% with a hit somewhere; the sample as a whole holds those more often.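 Assay: single dose, 48 h. Readout: percent growth (0 = no net growth; negative = cell death). Active: <10.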 Active and inactive are the calls of the source.
# System: MDA-MB-468 breast
# Assay: NCI-60 one-dose screen, 48 h (100 = growth as untreated, 0 = no growth, -100 = all killed)
# Conditions: 10 µM unless noted
row,SMILES,growth
1,CCCCCCCCNC(=O)[C@@H](N)CSCOC(C)=O,89.8% (inactive)
2,Cn1cc(-c2csc(-c3cn(C(=O)OC(C)(C)C)c4ccccc34)n2)c2ccnc(Cl)c21,44.8% (inactive)
3,Nc1cc2c(cc1N)-c1ccccc1C2,89.4% (inactive) and 97.8% (inactive)
4,Cc1ccc(S(=O)(=O)N2CCc3ccc(O)c4c3C2CCc2ccccc2-4)cc1 (stereo not given),106% (inactive)
5,O=C(/C(=C\c1ccc([N+](=O)[O-])cc1)S(=O)Cc1ccc(F)cc1)c1ccc(F)cc1 (stereo not given),16.3% (inactive)
6,CN(C)CCC(O)(Cc1ccccc1)c1ccccc1 (stereo not given),110% (inactive)
7,COc1cc2oc(-c3cccc(C(=O)N[C@@H](CC(C)C)C(=O)OC(C)(C)C)c3)cc(=O)c2c(OC)c1OC,85.6% (inactive)
8,CCCC(C)(C)COC(=O)c1cccc(N)c1,109% (inactive)
9,O=C1CC[C@H](c2ccc(O)c3c2C(=O)[C@@H]2O[C@@H]2C3=O)c2cccc(O)c21,-64.8% (active)
10,COc1ccc(C2CC(c3ccc(Nc4ccnc5cc(Cl)ccc45)cc3)=NN2c2ccccc2)cc1 (stereo not given),101% (inactive)
11,NCCOc1ncccc1/C=C1\c2ccccc2-c2ccc(C(F)F)cc21,85.5% (inactive)
12,O=C(Nc1sc2c(c1C(=O)O)CCCC2)c1cccc(C(F)(F)F)c1,68.2% (inactive)
13,CCOC(=O)C1=CSC2=NC3=C(CCC/C3=C\c3ccc(Cl)cc3)C(c3ccc(Cl)cc3)N12 (stereo not given),84.9% (inactive)
14,Nc1ccc(CC(=O)O)c(N)c1,88.5% (inactive)
15,Cc1cc(CCNC=O)c(C)c2c1sc1ccccc12,71.4% (inactive)
16,Cc1cc2c3ccc(C)[n+](C)c3ccc2n1C,19.1% (inactive)
17,CCn1c(Sc2nnc(Nc3ccccc3)s2)nc2c1c(=O)n(C)c(=O)n2C,91.8% (inactive)
18,c1ccc(OCc2nnc(-c3ccc(Oc4ccccc4)cc3)o2)cc1,111% (inactive)
19,CN(CC(=O)N(Cc1ccc(C2CCCCC2)cc1)c1ccc(C(=O)NO)cc1)S(=O)(=O)c1c(F)c(F)c(F)c(F)c1F,-36.3% (active)
20,O=C(/C=C/c1ccc(Cl)cc1)c1ccc(Br)cc1,107% (inactive)

row,SMILES,growth
1,c1cc[n+](Cc2ccnc3ccccc23)cc1,126% (inactive)
2,CCCCCCN(CCCCCC)CCCNc1nccc2ccccc12,-6.34% (active)
3,Cc1ccc(-c2nc3nc(-c4ccc(Cl)cc4)nc(N4CCCNCC4)c3o2)cc1,-54.2% (active)
4,COc1cc(C(c2c[nH]c3ccccc23)N2CCCC2)ccc1OCc1ccccc1 (stereo not given),53.9% (inactive)
5,COc1cc(NC(=O)COc2ccccc2)c(C(N)=O)cc1OC,17.7% (inactive)
6,COc1ccc(N)cc1C(=O)Nc1cccc(-c2cc(=O)c3c(OC)c(OC)c(OC)cc3o2)c1,55.9% (inactive)
7,NC(=O)c1cccc(-n2ccc3cc(NC(=O)Nc4ccc(Cl)c(Cl)c4)ccc32)n1,60.8% (inactive)
8,CC(=O)OC[C@]12CC[C@@H]([C@@H](C)c3nnc(-c4ccncc4)o3)[C@@H]1[C@H]1CC[C@@H]3[C@@]4(C)CC[C@H](OC(C)=O)C(C)(C)[C@@H]4CC[C@@]3(C)[C@]1(C)CC2,59% (inactive)
9,N=C(N)c1ccc(-c2ccc(-c3ccco3)o2)cc1,22.9% (inactive)
10,CCNc1nc(-c2ccc(F)cc2)c(C#N)c(=O)n1C,45% (inactive)
11,NC1=CSC2=N/C(=C\c3ccc(Cl)cc3)C(=O)N12,64.5% (inactive)
12,CCCCCCCCSC1=CC(=O)C(OC)=C(OC)C1=O,-75% (active)
13,O=C(/C=C/C12c3ccccc3C(c3ccccc31)C1C(=O)NC(=O)C12)c1ccccc1 (stereo not given),9.65% (active)
14,CCN1CCN(c2cc(C)nc(N(CCCNc3ccnc4cc(Cl)ccc34)Cc3cccs3)n2)CC1,-26.4% (active)
15,O=C1Nc2ccccc2/C1=C/c1ccc(CO)n1-c1ccc(Cl)cc1,27.8% (inactive)
16,C/C(=N\NC(=O)Cn1c(-c2ccc(S(C)(=O)=O)cc2)nc2ccccc21)c1ccc(Cl)cc1,98.3% (inactive)
17,Cc1ccccc1CNc1c2ccccc2nc2ccccc12,5.84% (active)
18,COc1ccc(/C=N\NC(=O)c2ccc3nc(-c4ccc(Br)cc4)[nH]c3c2)cc1,32.1% (inactive)
19,O=C(Nc1cccc(-n2cc(-c3ccncc3)c(-c3cc(O)cc(Cl)c3)n2)c1)c1cc(C(F)(F)F)cc(C(F)(F)F)c1,31.2% (inactive)
20,COc1ccc([C@H]2c3cc(OC)c(OC)cc3C=C(C=O)C2CO)cc1OC (stereo not given in full),41% (inactive)
